These results are taken from PubChem BioAssay (NCI).

Each structure is given as a SMILES string. Values joined by “and” are separate entries in the source; they are usually repeats but may differ in a detail not shown here. Equal entries are not always repeated. This is part of a sample that, as a whole, favours compounds with a hit. Of some 83,000 tested, about 20% had one in any assay.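 Percent growth is the endpoint: 0 to 100 indicates growth inhibition (40 means 60% inhibition), 0 means no net growth, and negative values indicate cell death.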 Active and inactive are the calls of the source. The calls were made as follows: active = growth percent below 10; inactive = the rest.

Test systems include NCI-H23 lung; NCI-H226 lung; NCI-H322M lung; HOP-62 NSCLC; NCI-H460 lung; HOP-92 NSCLC; NCI-H522 lung; A549/ATCC NSCLC; 786-0 renal; COLO 205 colon; DU-145 prostate; K-562 leukemia; MALME-3M melanoma; MDA-MB-231 breast; RXF 393 renal; SF-268 CNS; SF-295 CNS; SF-539 CNS; UACC-257 melanoma; M14 melanoma.
Assay in all cases: NCI-60 one-dose screen, 48 h (100 = growth as untreated, 0 = no growth, -100 = all killed)
What all share (conditions): 10 µM unless noted

Regarding `O=C(CCl)c1ccc2c(c1)Nc1ccccc1S2`, the growth was 90.7% (inactive) and 94.2% (inactive) in the assay on NCI-H23 lung; 89.4% (inactive) and 91.2% (inactive) in the assay with NCI-H226 lung; 102% (inactive) and 92.7% (inactive) in the assay with NCI-H322M lung; 97.6% (inactive) and 99.8% (inactive) with HOP-62 NSCLC; 110% (inactive) and 105% (inactive) in the assay on NCI-H460 lung; 101% (inactive) in the assay on HOP-92 NSCLC. Moreover, the growth was 66.1% (inactive) and -35.2% (active) in the assay with NCI-H522 lung; 100% (inactive) and 106% (inactive) in the assay with A549/ATCC NSCLC; 63.6% (inactive) and 79.1% (inactive) with 786-0 renal; 110% (inactive) and 86.7% (inactive) in the assay on COLO 205 colon; 104% (inactive) in the assay on DU-145 prostate; 29.5% (inactive) and 30.3% (inactive) with K-562 leukemia. For the same compound, the growth in the assay with MALME-3M melanoma is 91.5% (inactive); in the assay with MDA-MB-231 breast it was 97.7% (inactive) and 89.5% (inactive); in the assay with RXF 393 renal it was 103% (inactive); in the assay on SF-268 CNS it was 104% (inactive) and 98.5% (inactive); in the assay on SF-295 CNS, 94.8% (inactive) and 96.3% (inactive); with SF-539 CNS, 91.7% (inactive) and 84.5% (inactive). Also, the growth was 102% (inactive) and 96.8% (inactive) with UACC-257 melanoma; 91.6% (inactive) and 91.5% (inactive) in the assay on M14 melanoma.
As to `CCOC(=O)Nc1ccc2c(c1)/C(=N\NC(N)=S)c1ccccc1-2`, the growth with NCI-H23 lung was 44.3% (inactive) and 62.6% (inactive); in the assay with NCI-H226 lung, 76% (inactive) and 81.1% (inactive); in the assay with NCI-H322M lung, 83.8% (inactive) and 94.9% (inactive); in the assay on HOP-62 NSCLC it was 74.7% (inactive) and 77.6% (inactive); with NCI-H460 lung, 52% (inactive) and 58.4% (inactive); with HOP-92 NSCLC, 71.1% (inactive). Also, the growth with NCI-H522 lung was 76.9% (inactive); in the assay with A549/ATCC NSCLC, 60% (inactive) and 57.6% (inactive); in the assay with 786-0 renal, 28% (inactive) and 53.7% (inactive); with COLO 205 colon it was 63.3% (inactive) and 88.3% (inactive); in the assay on DU-145 prostate, 64.1% (inactive) and 84.3% (inactive); in the assay with K-562 leukemia, 33.9% (inactive). Moreover, the growth in the assay on MALME-3M melanoma is 89.4% (inactive); in the assay on MDA-MB-231 breast, 32.7% (inactive) and 47.6% (inactive); in the assay on RXF 393 renal, 8.9% (active) and 12.6% (inactive); in the assay with SF-268 CNS, 78.6% (inactive) and 85.7% (inactive); in the assay with SF-295 CNS, 3.9% (active) and 30% (inactive); with SF-539 CNS it was 13.8% (inactive) and 31% (inactive). Further, the growth with UACC-257 melanoma was 41.9% (inactive) and 91.3% (inactive); with M14 melanoma, 42% (inactive) and 61.6% (inactive).
For `CCCCCn1sc(=O)n(Cc2ccc(CNC(=O)C(C)c3ccc(CC(C)C)cc3)cc2)c1=O` (stereo not given), the growth in the assay on NCI-H23 lung is 102% (inactive) and -73.4% (active); with NCI-H226 lung, 94.3% (inactive) and 37.3% (inactive); with NCI-H322M lung, 99.5% (inactive) and 67.6% (inactive); with HOP-62 NSCLC, 99.1% (inactive) and -43.2% (active); in the assay on NCI-H460 lung, 102% (inactive) and 22.9% (inactive); with HOP-92 NSCLC, 73.6% (inactive) and -66.2% (active). The growth in the assay on NCI-H522 lung was 85.4% (inactive) and -59.6% (active); in the assay on A549/ATCC NSCLC, 97.4% (inactive) and -19.1% (active); in the assay on 786-0 renal, 95.8% (inactive) and -86.5% (active); with COLO 205 colon, 122% (inactive) and -57.5% (active); in the assay with DU-145 prostate, 99.9% (inactive) and -93.4% (active); in the assay with K-562 leukemia it was 2.12% (active). The growth in the assay with MALME-3M melanoma was 99.8% (inactive) and -72.1% (active); in the assay with MDA-MB-231 breast, 93.3% (inactive) and -54.7% (active); in the assay with RXF 393 renal it was -91.7% (active); in the assay with SF-268 CNS, 94.5% (inactive) and -59.7% (active); in the assay with SF-295 CNS, 94.3% (inactive) and 47.1% (inactive); in the assay with SF-539 CNS, 93.6% (inactive) and -92.8% (active). The growth was 96.7% (inactive) and -19.5% (active) with UACC-257 melanoma; 95.2% (inactive) and -67.6% (active) with M14 melanoma.
In the case of `Cc1cc(=O)[nH]c(O)c1C#N`, the growth in the assay on NCI-H23 lung is 103% (inactive) and 97.6% (inactive); in the assay on NCI-H226 lung, 103% (inactive) and 101% (inactive); with NCI-H322M lung, 95.5% (inactive) and 99% (inactive); with HOP-62 NSCLC it was 96.6% (inactive) and 101% (inactive); in the assay with NCI-H460 lung, 105% (inactive) and 104% (inactive); in the assay on HOP-92 NSCLC, 106% (inactive) and 52% (inactive). Besides, the growth is 101% (inactive) and 96.9% (inactive) with NCI-H522 lung; 102% (inactive) and 95.3% (inactive) with A549/ATCC NSCLC; 97.7% (inactive) and 98.5% (inactive) in the assay with 786-0 renal; 111% (inactive) and 104% (inactive) with COLO 205 colon; 112% (inactive) and 106% (inactive) with DU-145 prostate; 106% (inactive) and 112% (inactive) with K-562 leukemia. Also, the growth in the assay on MALME-3M melanoma is 98% (inactive) and 103% (inactive); in the assay on MDA-MB-231 breast, 107% (inactive) and 109% (inactive); in the assay with RXF 393 renal, 106% (inactive); in the assay on SF-268 CNS it was 109% (inactive) and 101% (inactive); in the assay with SF-295 CNS it was 99.6% (inactive) and 98.5% (inactive); with SF-539 CNS, 97.8% (inactive) and 105% (inactive). Besides, the growth in the assay on UACC-257 melanoma is 99.4% (inactive) and 103% (inactive); in the assay on M14 melanoma, 99.4% (inactive) and 101% (inactive).
